Laboratory results published in PubChem BioAssay AID602247 (The Scripps Research Institute Molecular Screening Center, 2012).
The campaign covered roughly 360,000 compounds. About 80 (0.02%) were called active.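 The calls were made as follows: active = activation above the run cutoff, the mean activation of all test compounds plus 3 SD (cut at about 40% in these data); inactive = the rest.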 For the sample, actives were picked, then their nearest neighbours and some compounds at random.

experiment: nonselective calcium activators in parental CHO-K1 cells, primary screen, counter-screen for M1 PAM project, cell-based, Fluo-8 calcium fluorescence, full deck, 1536-well (AID 602247); settings: parental CHO-K1, ATP EC20, Fluo-8 calcium fluorescence; at 3 µM; active compounds read high; 0% at ATP EC20, 100% at ATP max;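 also: peak over basal fluorescence ratio in a 140 s read after ATP addition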

| SMILES | activation |
| --- | --- |
| Cc1cccc(CC2(O)C(=O)Nc3ccccc32)n1 (centres undefined) | 12.3% (inactive) |
| Cc1ccc(/C=C2\CCn3c2nc2cc(C(=O)O)ccc2c3=O)c(C)c1 | 17.1% (inactive) |
| CCn1c(O)c(N=NC2=NC(=O)CS2)c2cc(C)ccc21 | -3.3% (inactive) |
| CCCCN(C(=O)c1cccc(N2C(=O)c3ccccc3C2=O)c1)c1c(N)n(CCCC)c(=O)[nH]c1=O | 11.7% (inactive) |
| CC(C)COc1ccc(C(=O)OCC(=O)NCCC2=CCCCC2)cc1 | 0.12% (inactive) |
| Cc1cc(C)n(-c2nnc(C)n2NC(=O)c2cccc(Cl)c2)n1 | 9.43% (inactive) |
| CCN(CC)Cc1cc(C(C)=O)ccc1O | -6.07% (inactive) |
| CCOc1ccccc1-c1cc(C(=O)N/N=C(\C)c2cccnc2)c2ccccc2n1 | 15.1% (inactive) |
| O=C1c2ccncc2C(=O)N1C1CCCCC1 | 15.5% (inactive) |
| CC(C)NC(=O)c1ccccc1S(=O)c1ccccc1C#N (centres undefined) | 0.52% (inactive) |
| O=C(OCC(=O)N1CCCCCC1)c1ccc(Cl)nc1 | 21.8% (inactive) |
| CC(C)n1ncc2c(C(=O)NCc3ccccc3CN(C)C)cc(C3CC3)nc21 | -12.7% (inactive) |
| CC(=O)Nc1ccc(NC(=O)C2CCCN2S(=O)(=O)c2cccc(C(F)(F)F)c2)cc1 (centres undefined) | -6.05% (inactive) |
| Cc1ccc(C(=O)O)cc1N1C(=O)CCCC1=O | 17.6% (inactive) |
| CC(C)NC(=O)NC(=O)CSc1nnc(-c2ccccc2F)n1N | 30% (inactive) |
| CCOc1ccccc1NC(=O)C1CCN(S(=O)(=O)c2c(C)nn(C)c2C)CC1 | -1.01% (inactive) |
| S=C(Nc1ccc2c(c1)OCO2)N1CCCC1 | 12.1% (inactive) |
| CCOC(=O)C1CCN(CCC(=O)Nc2cccc(C)c2)CC1 | -4.96% (inactive) |
| NC(=O)C1CCN(Cc2nc3c(Br)cc(Br)cc3c(=O)[nH]2)CC1 | 8.89% (inactive) |
| O=C(OCC(=O)N1CCN(C(=O)c2ccco2)CC1)c1ccccc1Cc1ccccc1 | 8.99% (inactive) |
| C/C(=N\NC(=O)COc1ccc(C)cc1[N+](=O)[O-])c1ccc2c(c1)OCCO2 | 4.27% (inactive) |
| CCOC(=O)c1c(C)n(C)c2ccc(OC)c(NC(=O)CN3CCC4(CC3)OCCO4)c12 | 7.82% (inactive) |
| NC1=NC2(CCCCC2)N(c2ccc(F)cc2F)C(N)=N1 | -9.48% (inactive) |

| SMILES | activation |
| --- | --- |
| CCOP(=O)(OCC)C(Cc1ccccc1)N=C(c1ccccc1)c1ccccc1 (centres undefined) | 19.7% (inactive) |
| CSc1ccc(S(=O)(=O)NCC(=O)OCC(=O)NC2(C#N)CCCCC2)cc1[N+](=O)[O-] | -4.9% (inactive) |
| C/C(CCc1ccccc1)=N\NC(=O)c1ccc(CN2CCOCC2)cc1 | 10.1% (inactive) |
| COCCNC(=O)C1CCN(C(=O)C2CC(=O)N(c3ccc(C)cc3)C2)CC1 (centres undefined) | 7.97% (inactive) |
| O[C@@H]1C[C@H](c2ccccc2)N(Cc2cccs2)C[C@H]1n1cc(C2CC2)nn1 | 31.2% (inactive) |
| Cc1ccc(NC(=O)C2(N3CCC3=O)CCCCC2)cc1 | 30.7% (inactive) |
| O=S(=O)(NCc1ccc2c(c1)OCO2)c1cccc2nsnc12 | -1.4% (inactive) |
| CC1(C)O[C@@H]2[C@H](O1)[C@@H](CO)O[C@H]2n1c(N2CCCCC2)nc2c(N)ncnc21 | 11.6% (inactive) |
| Cc1nc(C(F)(F)F)ccc1C(=O)N1CCC1(C)C(=O)NS(=O)(=O)c1ccccc1Cl (centres undefined) | 11.4% (inactive) |
| CC(OC(=O)CNC(=O)c1cccc(F)c1)C(=O)NC1CCCCC1C (centres undefined) | 10.1% (inactive) |
| COc1ccc(CCN2CC(C(=O)OCC(=O)NCc3ccccc3Cl)CC2=O)cc1OC (centres undefined) | -3.82% (inactive) |
| CC(C)C[C@@H]1COc2cc(N3CCC[C@@H]3CO)ccc2S(=O)(=O)N1 | 4.5% (inactive) |
| C=CCOc1ccccc1NC(=O)CN1C(=O)CNC1=O | 13.6% (inactive) |
| Cc1ccc(NC(=O)CN(C)C(=O)c2ccc(Br)o2)cc1 | -2.97% (inactive) |
| Cc1ccc2nc(NC(=O)C3CSC4(C)CCC(=O)N34)sc2c1 (centres undefined) | -12.5% (inactive) |
| COCCNC(=O)CSc1nc2c(n1-c1ccccc1)CCCC2 | 10.3% (inactive) |
| Cc1ccc(NS(=O)(=O)c2c(C)[nH]c(=O)[nH]c2=O)cc1C | 7.33% (inactive) |
| Cc1cc(C)c(S(=O)(=O)N(C)CC(=O)NCC2CCCO2)c(C)c1 (centres undefined) | -22.7% (inactive) |
| COc1ccc(-n2ncc3c2CC(C)(C)CC3NC(=O)CCc2c(C)noc2C)cc1 (centres undefined) | -2.15% (inactive) |
| O=c1[nH]c(CCl)nc2cc(-c3ccc(Cl)cc3)sc12 | 13% (inactive) |
| O=C(NCc1ccccc1)C(c1ccco1)N(C(=O)c1csnn1)c1ccccc1F (centres undefined) | -7% (inactive) |
| CCOC(=O)C1(Cc2ccc(O)cc2)NC(c2ccccc2F)C2C(=O)N(C)C(=O)C21 (centres undefined) | 24% (inactive) |
| Fc1cccc(Cc2noc(CN3CCN(c4cnccn4)CC3)n2)c1 | 10.6% (inactive) |

| SMILES | activation |
| --- | --- |
| COCCCNS(=O)(=O)c1cccc(S(=O)(=O)c2cccc(S(=O)(=O)NCCCOC)c2)c1 | -13.2% (inactive) |
| Cc1ccc(C)c(NC(=O)C2CC(=O)N(C(C)C)C2)c1 (centres undefined) | 12.2% (inactive) |
| CC(=O)O[C@H]1CC[C@@]2(C)[C@@H](CC[C@@H]3[C@@H]2CC[C@]2(C)[C@@H](C(C)(C)O)C[C@@H]32)C1 | 4% (inactive) |
| Cc1ccc(Cn2cc(C(=O)NN)c(=O)c3ccc(F)cc32)cc1 | -28.1% (inactive) |
| O=C(Nc1ccc(Br)cc1F)C1CC(=O)N(C2CCCCC2)C1 (centres undefined) | 9.78% (inactive) |
| CC1(C)CC2CC(C)(CN2c2ncnc3ccc(Br)cc23)C1 (centres undefined) | 17.9% (inactive) |
| COc1cccc(CN2CCC(C(=O)NC(c3ccc4c(c3)OCO4)c3ccccn3)CC2)c1 (centres undefined) | 12.4% (inactive) |
| CC(C)CC(=O)c1c[nH]c(C(=O)NCc2ccccc2)c1 | 0.92% (inactive) |
| Cc1ccc(C(C)C)c(OCCSc2nc3ccccc3n2CC(=O)O)c1 | 1.93% (inactive) |
| C[C@@H]1CN([C@@H](C)CO)C(=O)c2cc(NS(C)(=O)=O)ccc2O[C@@H](C)CCCCO[C@H]1CN(C)C(=O)Nc1ccc2c(c1)OCO2 | 5.94% (inactive) |
| COc1ccc(CN2C(=O)CC(Cc3ccc(C)cc3)C2=O)cc1OC (centres undefined) | 0.86% (inactive) |
| Cc1cccc([C@H]2[C@@H]3C=CC[C@@H](C)[C@@H]3C(=O)N2Cc2ccccc2)c1 | -0.48% (inactive) |
| O=C(N[C@H]1C/C=C\C(c2cccc(F)c2)N(Cc2ccccc2)C(=O)C1)OCC1c2ccccc2-c2ccccc21 (some centres undefined) | -2.24% (inactive) |
| O=C(CC(NCCN1CCOCC1)C(=O)O)Nc1cccc(Cl)c1 (centres undefined) | 20.9% (inactive) |
| CC(NC(=O)c1cc2cc(Cl)ccc2oc1=N)c1ccccc1 (centres undefined) | 4.16% (inactive) |
| C[C@H](NC(=O)[C@@H]1CCCN1C(=O)[C@@H]1CCCN1C(=O)c1ccccc1)c1ccccc1 | 20.5% (inactive) |
| COc1ccc(S(=O)(=O)N2CCOCC2)cc1NC(=O)CSc1ncnc2ccccc12 | -10.6% (inactive) |
| O=c1cc(CN2CCN(S(=O)(=O)/C=C/c3ccccc3)CC2)c2ccc(O)cc2o1 | -3.7% (inactive) |
| Nc1nc(O)c(CC(=O)O)s1 | 1.33% (inactive) |
| CCCCCc1c(Cc2ccccc2)ncn1CCc1ccccc1OC | 3% (inactive) |
| O=C(CSCc1ccccc1Cl)NNC(=O)c1ccccc1 | 2.85% (inactive) |
| COc1cc(CCC(=O)N2CCN(c3ccccc3Cl)CC2)cc(OC)c1OC | 15.8% (inactive) |
| Cc1c(C#N)c2ncn(CC#N)c(=O)c2n1-c1ccccc1 | 10.7% (inactive) |

| SMILES | activation |
| --- | --- |
| COc1cc(C(=O)OC(C)C(=O)NCC2CCCCC2)cc(NC(=O)c2ccco2)c1OC (centres undefined) | 7.38% (inactive) |
| CN1CCN(c2cc(=O)n(-c3ccc(Cl)cc3)c(=O)[nH]2)CC1 | 1.64% (inactive) |
| CC(C)C(=O)N1CC(=O)Nc2ccc(F)cc2C1c1ccc(F)cc1 (centres undefined) | 3.77% (inactive) |
| CC(CC(=O)N1CCN(S(=O)(=O)c2ccccc2)CC1)n1cncn1 (centres undefined) | 23.5% (inactive) |
| COc1ccc(NC(=O)NN2CCN(C)CC2)c(OC)c1 | 15.7% (inactive) |
| CN(C)/C(CN1CCCCC1)=C1\N=C(c2ccccc2)OC1=O | 19.8% (inactive) |
| Cc1ccc(C2NC(=S)NC3=C2N2CCC3CC2)cc1 (centres undefined) | 12.6% (inactive) |
| CC1(C(=O)NS(=O)(=O)c2cccs2)CCN1C(=O)Cc1ccc(-c2ccccc2)cc1 (centres undefined) | 13% (inactive) |
| CC(=O)NC1=NC(=O)CS1 | 15.2% (inactive) |
| Cc1ccc(NC(=O)NC(=O)N(C2CCCCC2)S(=O)(=O)c2ccccc2)cc1 | 15.3% (inactive) |
| COc1cccc(CNCc2ccc3c(c2)OCO3)c1 | 18.7% (inactive) |
| Cc1cc(C)cc(NC(=O)COC(=O)c2cc(C)oc2C)c1 | 9.08% (inactive) |
| Cc1cc(C(=O)CC#N)c(C)n1CC(F)(F)F | 13.3% (inactive) |
| O=C1c2ccccc2C(=O)N1CCc1nn[nH]n1 | 16.6% (inactive) |
| CN(C)CCCOc1ccc(-c2ccc3nccn3c2)cn1 | 15.7% (inactive) |
| COc1cccc(NC(=O)C(=O)c2cn(CC(=O)N3CCOCC3)c3ccccc23)c1 | -2.46% (inactive) |
| C/C(=N/NC(=O)CSc1ccccn1)c1ccc([N+](=O)[O-])cc1 | 22.4% (inactive) |
| O=C(CCCCCn1c(=S)[nH]c2ccsc2c1=O)NC1CCCCC1 | 16.9% (inactive) |
| O=C(CSc1nnnn1-c1ccc2c(c1)CCC2)Nc1ccc2c(c1)OCCO2 | -11.2% (inactive) |
| CCn1c(SCC(=O)Nc2ccc(OC)c(OC)c2)nnc1-c1c[nH]c2ccccc12 | 22.7% (inactive) |
